Hits are enriched below; roughly 2.3% of the tested compounds scored in any of these assays.
MEKK2mut PB1 HTS – signal of MEK5 binding to mutant human MEKK2 PB1 domain; bead flow cytometry, Alexa488-MEK5 binding to MEKK2 mutant; percent response, % at 10 µM; 290,000 compounds, 0.35% hits; in the data active = percent response above about 24%, passing the limit was not always enough
MEKK3 PB1 HTS – raises or lowers MEK5 binding to the human MEKK3 PB1 domain | bead-based flow cytometry, Alexa488-MEK5 binding to MEKK3; actives lie on both sides; 0 = blocked by unlabeled MEK5, 100 = vehicle | binding response (% of control), % at 10 µM | 290,000 compounds, 1.4% hits | AID 1529;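 active = binding response more than 3 SD above or below the average of its plate-row segment, actives on both sides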;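 note: Alexa488 bead fluorescence after subtracting the streptavidin-only scavenger bead signal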
Target sequence (Q99759 whole entry, looked up, the tested form may be a part): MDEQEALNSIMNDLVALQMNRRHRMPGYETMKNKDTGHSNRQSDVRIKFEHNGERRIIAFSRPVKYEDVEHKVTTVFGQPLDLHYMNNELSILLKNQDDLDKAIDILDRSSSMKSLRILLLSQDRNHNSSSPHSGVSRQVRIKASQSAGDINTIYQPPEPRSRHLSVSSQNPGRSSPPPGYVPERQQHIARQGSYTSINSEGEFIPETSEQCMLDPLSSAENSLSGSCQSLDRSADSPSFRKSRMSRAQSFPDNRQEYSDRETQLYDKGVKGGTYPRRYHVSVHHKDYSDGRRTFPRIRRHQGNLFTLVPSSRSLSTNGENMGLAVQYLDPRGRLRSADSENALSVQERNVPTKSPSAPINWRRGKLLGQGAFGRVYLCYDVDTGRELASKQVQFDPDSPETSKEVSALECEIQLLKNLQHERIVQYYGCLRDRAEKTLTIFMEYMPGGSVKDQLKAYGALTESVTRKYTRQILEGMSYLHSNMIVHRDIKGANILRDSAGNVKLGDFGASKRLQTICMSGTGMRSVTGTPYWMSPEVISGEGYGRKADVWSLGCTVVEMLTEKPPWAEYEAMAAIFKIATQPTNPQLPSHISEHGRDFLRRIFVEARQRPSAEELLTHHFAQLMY
MEKK2wt PB1 HTS – raises or lowers MEK5 binding to wildtype human MEKK2 PB1 domain; 290,000 compounds, 1.1% hits; Q9Y2U5; binding response (% of control), % at 10 µM; AID 1531; bead flow cytometry, Alexa488-MEK5 binding to MEKK2 WT; actives lie on both sides; in the data active = binding response below about 67% or above about 130%
UBC13 inh – human UBC13 polyubiquitination inhibition | 330,000 compounds, 0.47% hits | UBC13 polyubiquitin chain formation, TR-FRET | inhibition, % at 20 µM | P61088; in the data active = inhibition above about 45%, passing the limit was not always enough
MEKK2wt confirm – raises or lowers MEK5 binding to wildtype human MEKK2, retest. bead flow cytometry, Alexa488-MEK5 binding to MEKK2 WT; actives lie on both sides. 5,900 compounds, 2.4% hits. AID 1892. binding response (% of control), % at 10 µM. shares compounds with MEKK3 PB1 HTS; in the data active = binding response below about 16% or above about 210%; inactive = in between
MEKK2mut-MEK5 – signal of MEK5 binding to mutant human MEKK2, retest; shares compounds with MEKK3 PB1 HTS; bead flow cytometry, Alexa488-MEK5 binding to MEKK2 mutant; percent response, % at 10 µM; 5,900 compounds, 2% hits; in the data active = percent response mostly above about 71%, no sharp cut-off; inactive = mostly below about 38%;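 note: higher means compound restores mutant binding toward wildtype level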
MEKK3-MEK5 inh – MEKK3-MEK5 PB1 inhibition, single concentration confirmation. shares compounds with MEKK3 PB1 HTS. bead flow cytometry, Alexa488-MEK5 binding to MEKK3; hits give low values. binding response (% of control), % at 10 µM. 5,900 compounds, 1.8% hits. AID 1894;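 active = binding response below 72% of control, or above a set upper limit, though filed actives all read lower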;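 note: 100% = DMSO only wells and 0% = binding blocked by excess unlabeled MEK5; lower values mean stronger disruption of MEK5 binding to MEKK3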
* hit, by the source's call; [ ] = another dose, or the depositor's remark.

For O=C(CN1C2CCC1CC(NC(=O)NC1CCCCC1)C2)NC1CC1 (centres undefined) the results were MEKK2mut PB1 HTS -8.0, MEKK3 PB1 HTS 68.0, MEKK2wt PB1 HTS 72.0 and UBC13 inh 10.9.
`Cc1nc(N)sc1C(=O)N/N=C/c1ccc([N+](=O)[O-])cc1` gave MEKK2mut PB1 HTS 10.0, MEKK3 PB1 HTS 108.0, MEKK2wt PB1 HTS 105.0 and UBC13 inh 36.0.
`CNCCCCOc1ccccc1Cc1ccccc1` gave MEKK2mut PB1 HTS 6.0, MEKK3 PB1 HTS 104.0, MEKK2wt PB1 HTS 125.0 and UBC13 inh 14.2.
For CCNC(=S)N1CCN(c2nc(-c3ccc(F)cc3)cs2)CC1 the results were MEKK2mut PB1 HTS 3.0, MEKK3 PB1 HTS 111.0, MEKK2wt PB1 HTS 110.0 and UBC13 inh 8.2.
Screening OC(COCC1COc2ccccc2O1)CN1CCN(c2ccccn2)CC1 (centres undefined) returned MEKK2mut PB1 HTS 24.0*, MEKK3 PB1 HTS 114.0, MEKK2wt PB1 HTS 117.0, UBC13 inh 7.1, MEKK2wt confirm 106.0, MEKK2mut-MEK5 7.0 and MEKK3-MEK5 inh 107.0.
COc1cc(NC(=O)Cn2cnc(S(=O)(=O)N3CCC(C)CC3)c2)cc(OC)c1OC was read as MEKK2mut PB1 HTS 2.0, MEKK3 PB1 HTS 99.0, MEKK2wt PB1 HTS 106.0 and UBC13 inh 7.7.
For Cc1ccc(C(=O)N2CCN=C2SCc2ccc([N+](=O)[O-])cc2)cc1C the results were MEKK2mut PB1 HTS -4.0, MEKK3 PB1 HTS 64.0*[inhibitor], MEKK2wt PB1 HTS 82.0, UBC13 inh 11.6, MEKK2wt confirm 96.0, MEKK2mut-MEK5 -2.0 and MEKK3-MEK5 inh 98.0.
`C[C@@H]1CC=C[C@H]2[C@H]1C(=O)N(Cc1ccccc1)[C@H]2c1ccc(F)c(-c2ccc(N(C)C)cc2)c1` gave MEKK2mut PB1 HTS 2.0, MEKK3 PB1 HTS 66.0*[inhibitor], MEKK2wt PB1 HTS 54.0*[inhibitor], UBC13 inh 2.2, MEKK2wt confirm 100.0, MEKK2mut-MEK5 -12.0 and MEKK3-MEK5 inh 98.0.
Screening Cc1ccc(C(=O)OCC(=O)c2c[nH]c3ccccc23)cc1S(=O)(=O)N1CCOCC1 returned UBC13 inh 2.2.
`CC(C)C(NC(=O)C1CCCCC1)C(=O)Nc1ccccn1` (centres undefined) gave MEKK2mut PB1 HTS 25.0*, MEKK3 PB1 HTS 101.0, MEKK2wt PB1 HTS 106.0, UBC13 inh 6.3, MEKK2wt confirm 90.0, MEKK2mut-MEK5 -4.0 and MEKK3-MEK5 inh 99.0.
`CCN(CC)S(=O)(=O)c1cc(C(=O)OCC(=O)Nc2c(F)cccc2F)ccc1F` gave MEKK2mut PB1 HTS -1.0, MEKK3 PB1 HTS 95.0, MEKK2wt PB1 HTS 93.0 and UBC13 inh 3.5.
CCCC(C(=O)NC(C)(C)CC)N(Cc1ccco1)C(=O)CNS(=O)(=O)c1ccccc1 (centres undefined) was read as MEKK2mut PB1 HTS 1.0, MEKK3 PB1 HTS 104.0, MEKK2wt PB1 HTS 97.0 and UBC13 inh -1.2.
`O=C(/C=C/c1ccc(Cl)cc1)Nn1c(-c2cccs2)nc2ccccc2c1=O` gave MEKK2mut PB1 HTS 0.0, MEKK3 PB1 HTS 131.0*, MEKK2wt PB1 HTS 105.0, UBC13 inh -14.5, MEKK2wt confirm 103.0, MEKK2mut-MEK5 4.0 and MEKK3-MEK5 inh 105.0.
Screening COc1ccc(C2c3ccc4ccccc4c3Oc3ncn(CCO)c(=N)c32)cc1OC (centres undefined) returned MEKK2mut PB1 HTS 15.0, MEKK3 PB1 HTS 107.0, MEKK2wt PB1 HTS 139.0 and UBC13 inh 8.6.
For O=C(O)CCCC(=O)N1CCN(c2nc(-c3ccccc3Cl)c3cc(Br)ccc3n2)CC1 the results were MEKK2mut PB1 HTS 26.0*, MEKK3 PB1 HTS 119.0, MEKK2wt PB1 HTS 119.0, UBC13 inh -20.6, MEKK2wt confirm 97.0, MEKK2mut-MEK5 -7.0 and MEKK3-MEK5 inh 98.0.
Cc1oc(/C=N/NC(=O)CC2(C)OCCO2)cc1Br was read as MEKK2mut PB1 HTS 2.0, MEKK3 PB1 HTS 132.0*, MEKK2wt PB1 HTS 111.0, UBC13 inh -3.1, MEKK2wt confirm 107.0, MEKK2mut-MEK5 6.0 and MEKK3-MEK5 inh 106.0.
For C[C@H]1CCC[C@@]2(O[C@H](CCO)C[C@@H](O)[C@@H]2O)O1 the results were MEKK2mut PB1 HTS 5.0, MEKK3 PB1 HTS 105.0, MEKK2wt PB1 HTS 107.0 and UBC13 inh 1.4.
Screening Cc1cccc(-c2nc3c(c(SCC(=O)N4CCOCC4)n2)COC(C)(C)C3)c1 returned MEKK2mut PB1 HTS 3.0, MEKK3 PB1 HTS 104.0, MEKK2wt PB1 HTS 105.0 and UBC13 inh 12.9.
`c1ccc(-c2nc3c([nH]2)CCc2nonc2-3)cc1` gave MEKK2mut PB1 HTS 4.0, MEKK3 PB1 HTS 103.0, MEKK2wt PB1 HTS 97.0 and UBC13 inh 9.0.
`Cc1ccc(C(=O)NCCN2CCNC2=O)cc1` gave MEKK2mut PB1 HTS 28.0, MEKK3 PB1 HTS 129.0*, MEKK2wt PB1 HTS 131.0, UBC13 inh 9.2, MEKK2wt confirm 101.0, MEKK2mut-MEK5 1.0 and MEKK3-MEK5 inh 99.0.
Screening CCCN(CC(=O)Nc1cc(Cl)cc(Cl)c1)CC(=O)Nc1ccc(F)c(F)c1F returned MEKK2mut PB1 HTS 17.0, MEKK3 PB1 HTS 99.0, MEKK2wt PB1 HTS 165.0*, UBC13 inh 17.3, MEKK2wt confirm 129.0, MEKK2mut-MEK5 18.0 and MEKK3-MEK5 inh 109.0.
Screening COc1c(OC(C)=O)c(=O)n2c3ccccc3c3ccnc1c32 returned UBC13 inh 5.8.
CO/N=C1\CCCc2c(C(=O)NN)sc(SC)c21 was read as MEKK2mut PB1 HTS -5.0, MEKK3 PB1 HTS 91.0, MEKK2wt PB1 HTS 88.0 and UBC13 inh 13.2.
Screening Cc1cc(C)c2sc(N(CCN(C)C)C(=O)c3ccc4ccccc4c3)nc2c1 returned MEKK2mut PB1 HTS 13.0, MEKK3 PB1 HTS 98.0, MEKK2wt PB1 HTS 128.0 and UBC13 inh 15.6.
`COc1ccccc1N1CCN(S(=O)(=O)CCNC(=O)c2ccc(Br)o2)CC1` gave MEKK2mut PB1 HTS 4.0, MEKK3 PB1 HTS 99.0, MEKK2wt PB1 HTS 103.0 and UBC13 inh -1.9.
`O=C(Cn1cc(C(F)(F)F)ccc1=O)NCCc1ccc(Cl)cc1Cl` gave MEKK2mut PB1 HTS 6.0, MEKK3 PB1 HTS 105.0, MEKK2wt PB1 HTS 107.0 and UBC13 inh -16.8.
O=C(NC1CCCC1)c1ccc(S(=O)(=O)N2CCOCC2)cc1 was read as MEKK2mut PB1 HTS 8.0, MEKK3 PB1 HTS 131.0*, MEKK2wt PB1 HTS 123.0, UBC13 inh -2.5, MEKK2wt confirm 152.0, MEKK2mut-MEK5 33.0 and MEKK3-MEK5 inh 106.0.
For Cc1ccc(S(=O)(=O)N(C)C)cc1-n1c(SCC(=O)Nc2ccc(F)c(F)c2F)nc2ccccc2c1=O the results were MEKK2mut PB1 HTS 1.0, MEKK3 PB1 HTS 148.0*, MEKK2wt PB1 HTS 106.0, UBC13 inh 3.4, MEKK2wt confirm 97.0, MEKK2mut-MEK5 -4.0 and MEKK3-MEK5 inh 104.0.
For c1ccc2oc(NC3=NCN(C4CCCCC4)CN3)nc2c1 the results were MEKK2mut PB1 HTS 4.0, MEKK3 PB1 HTS 98.0, MEKK2wt PB1 HTS 93.0 and UBC13 inh -7.5.

Bioassay records as filed in PubChem.
